The record followed here is PubChem BioAssay AID651642 (Sanford-Burnham Center for Chemical Genomics, 2012).

Calls of active or inactive are those of the source.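 The calls were made as follows: active = average half-effect concentration of 10 µM or less in every one of the four cell panels; inactive = the rest.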

The test system of this assay is H9c2. As to the kind of experiment: cardiomyocyte survival under oxidative or metabolic stress – cell-based, panel, H9c2 and HL-1, H2O2, 2-deoxyglucose, ATP luminescence, SAR follow-up (AID 651642). Particulars: H9c2/HL-1 cardiomyocyte H2O2 oxidative damage, mean of runs, with H2O2.
In the case of `COc1cccc(CNC(=O)CNC(=O)c2cc(-c3cc(OC)c(OC)c(OC)c3)nc3ccccc23)c1`, the molecule was called active.
The value for `COc1cc(-c2cc(C(=O)Nc3cccc(C#N)c3)c3ccccc3n2)cc(OC)c1OC` was “inactive”; that for `COc1cc(-c2cc(C(=O)Nc3cccc(C(=O)Nc4ccccc4)c3)c3ccccc3n2)cc(OC)c1OC` was “active”.
Regarding `CCOC(=O)c1cccc(NC(=O)CNC(=O)c2cc(-c3cc(OC)c(OC)c(OC)c3)nc3ccccc23)c1`, the molecule was called inactive.
On to `COc1ccc2c(c1OC)C(=O)N1c3ccccc3C(=O)N(Cc3ccccc3Cl)C21` (configuration not stated), for which the outcome was inactive.
The value for `COc1cc(-c2cc(C(=O)NCC(=O)Nc3ccc(C(C)=O)cc3)c3ccccc3n2)cc(OC)c1OC` was “inactive”.
With `COc1ccc2nc(-c3cc(OC)c(OC)c(OC)c3)cc(C(=O)Nc3cccc(C(C)=O)c3)c2c1`, the molecule was classed as inactive.
In the case of `COc1cc(-c2cc(C(=O)Nc3cccc(C(=O)N4CCOCC4)c3)c3ccccc3n2)cc(OC)c1OC`, the outcome was active.
The value for `CCOC(=O)c1cccc(NC(=O)c2cc(-c3cc(OC)c(OC)c(OC)c3)nc3ccc(Br)cc23)c1` was “inactive”.
The value for `CCOC(=O)c1cccc(NC(=O)c2cc(-c3cc(OC)c(OC)c(OC)c3)nc3cc(Cl)ccc23)c1` was “inactive”.
Under `COc1ccc2c(c1OC)C(=O)N1c3ccccc3C(=O)N(Cc3ccc(F)cc3)C21` (configuration not stated) stands “inactive”; under `COc1cc(-c2cc(C(=O)Nc3cccc(C(C)=O)c3)c3cccc(Cl)c3n2)cc(OC)c1OC`, “inactive”; under `CCOC(=O)c1cccc(NC(=O)CNC(=O)c2cc(-c3cc(OC)c(OC)c(OC)c3)nc3ccc(OC)cc23)c1`, “active”.
For the molecule `COc1ccc(NC(=O)CNC(=O)c2cc(-c3cc(OC)c(OC)c(OC)c3)nc3ccccc23)cc1`, the molecule was called inactive.
Regarding `COc1cc(-c2cc(C(=O)NCC(=O)Nc3cccc(C(C)=O)c3)c3ccccc3n2)cc(OC)c1OC`, the result was active.
Under `COc1ccc2c(c1OC)C(=O)N1c3ccccc3C(=O)N(Cc3cccc(F)c3)C21` (configuration not stated) stands “inactive”; under `COc1cc(-c2cc(C(=O)Nc3cccc(C(N)=O)c3)c3ccccc3n2)cc(OC)c1OC`, “active”; under `COc1cc(-c2cc(C(=O)Nc3cccc(C(=O)NCc4ccccc4)c3)c3ccccc3n2)cc(OC)c1OC`, “active”.
Regarding `COC(=O)CNC(=O)c1cccc(NC(=O)c2cc(-c3cc(OC)c(OC)c(OC)c3)nc3ccccc23)c1`, the call was inactive.
In the case of `COc1ccc2c(c1OC)C(=O)N1c3ccccc3C(=O)N(Cc3ccccn3)C21` (configuration not stated), the molecule was called inactive.
Under `COc1cc(-c2cc(C(=O)Nc3cccc(C(C)=O)c3)c3cc(Br)ccc3n2)cc(OC)c1OC` stands “inactive”; under `CCOC(=O)c1cccc(NC(=O)CNC(=O)c2cc(-c3cc(OC)c(OC)c(OC)c3)nc3c(Cl)cccc23)c1`, “inactive”.
As to `CCOC(=O)c1cccc(NC(=O)CNC(=O)c2cc(-c3cc(OC)c(OC)c(OC)c3)nc3ccc(Br)cc23)c1`, the molecule was called active.
Under `CCOC(=O)c1ccccc1NC(=O)c1cc(-c2cc(OC)c(OC)c(OC)c2)nc2ccccc12` stands “inactive”; under `CCOC(=O)c1cccc(NC(=O)c2cc(-c3cc(OC)c(OC)c(OC)c3)nc3c(Cl)cccc23)c1`, “inactive”; under `COc1ccc2nc(-c3cc(OC)c(OC)c(OC)c3)cc(C(=O)NCC(=O)Nc3cccc(C(C)=O)c3)c2c1`, “inactive”.
For the molecule `COc1ccc2c(c1OC)C(=O)N1c3ccccc3C(=O)N(Cc3ccccc3Br)C21` (configuration not stated), the call was inactive.
`CCOC(=O)c1cccc(NC(=O)CNC(=O)c2cc(-c3cc(OC)c(OC)c(OC)c3)nc3ccc(F)cc23)c1`: the call was active.
Take `COc1ccc2c(c1OC)C(=O)N1c3ccccc3C(=O)N(Cc3ccccc3)C21` (configuration not stated): the call was inactive.
The value for `CCOC(=O)c1cccc(NC(=O)c2cc(-c3cc(OC)c(OC)c(OC)c3)nc3ccc(OC)cc23)c1` was “active”; that for `CCOC(=O)c1cccc(NC(=O)CNC(=O)c2cc(-c3cc(OC)c(OC)c(OC)c3)nc3ccc(C)cc23)c1` was “active”; that for `COc1ccc2c(c1OC)C(=O)N1c3ccccc3C(=O)N(Cc3cccc(C)c3)C21` (configuration not stated) was “inactive”.
